# PREPL inh: inhibits the human prolyl oligopeptidase-like enzyme; hit rate 0.68% among 320,000; recombinant PREPL, fluorescence polarization activity-based probe; Q4J6C6; inhibition, % at 5.96 µM
# Target sequence (Q4J6C6 whole entry, looked up): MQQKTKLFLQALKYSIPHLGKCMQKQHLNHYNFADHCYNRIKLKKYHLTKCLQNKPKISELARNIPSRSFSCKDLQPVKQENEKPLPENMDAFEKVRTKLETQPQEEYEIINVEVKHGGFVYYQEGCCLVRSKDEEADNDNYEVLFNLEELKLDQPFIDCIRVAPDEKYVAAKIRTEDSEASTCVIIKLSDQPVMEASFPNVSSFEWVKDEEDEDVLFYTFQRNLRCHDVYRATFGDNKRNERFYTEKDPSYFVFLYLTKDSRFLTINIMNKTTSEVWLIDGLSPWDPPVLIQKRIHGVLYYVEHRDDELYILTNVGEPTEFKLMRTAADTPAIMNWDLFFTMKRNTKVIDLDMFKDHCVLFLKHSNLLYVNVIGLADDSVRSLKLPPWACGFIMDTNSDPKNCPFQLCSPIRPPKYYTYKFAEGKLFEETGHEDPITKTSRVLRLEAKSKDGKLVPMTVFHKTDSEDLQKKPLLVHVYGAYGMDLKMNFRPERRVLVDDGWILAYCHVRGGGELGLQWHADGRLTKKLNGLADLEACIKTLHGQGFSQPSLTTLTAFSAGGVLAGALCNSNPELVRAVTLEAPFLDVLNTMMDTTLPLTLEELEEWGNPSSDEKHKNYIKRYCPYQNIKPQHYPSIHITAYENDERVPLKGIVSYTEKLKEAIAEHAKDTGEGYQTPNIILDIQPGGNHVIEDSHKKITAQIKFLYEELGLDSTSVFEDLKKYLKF
# PME-1 inh: blocks human protein phosphatase methylesterase 1; recombinant PME-1, FP-Rh probe fluorescence polarization; hit rate 0.53% among 320,000; inhibition, % at 5.9 µM;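 active = inhibition above the campaign mean of all compounds plus 3 SD, cut at about 26% in these data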;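 note: competitive labeling of PME-1 active site by serine hydrolase directed probe; inhibitors block probe labeling so polarization falls and inhibition rises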
# LYPLA1 inh: counter-screen for PME1 inhibitors: inhibitors of human LYPLA1. O75608. recombinant LYPLA1, FP-Rh probe fluorescence polarization. inhibition, % at 5.9 µM. hit rate 0.16% among 320,000. AID 2174;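 active = inhibition above the mean of all tested compounds plus 3 SD, set per campaign, cut at about 14% in these data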;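 note: inhibitors block serine hydrolase probe labeling of LYPLA1 so polarization falls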
# LYPLA2 counter: counter-screen for PME1 inhibitors: inhibitors of human LYPLA2 | O95372 | recombinant LYPLA2, FP-Rh probe fluorescence polarization | inhibition, % at 5.9 µM | hit rate 0.38% among 320,000;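 active = inhibition above the screen-wide mean plus 3 SD, limit set per campaign, cut at about 26% in these data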
# Fam108B counter: blocks mouse Fam108B hydrolase in RBBP9 counter-screen | recombinant Fam108B, FP-Rh probe fluorescence polarization | inhibition, % at 9.51 µM | hit rate 0.33% among 300,000;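 active = inhibition above the screen mean inhibition plus 3 SD, computed separately per campaign, cut at about 18% in these data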;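 note: inhibitors lower polarization as less probe binds the enzyme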
# PREPL confirm: human PREPL inhibition, confirmation; shares compounds with PREPL inh; recombinant PREPL, fluorescence polarization activity probe; hit rate 67% among 2,000; inhibition, % at 5.96 µM
# A number is an active result; – = inactive; · = no result given. Sampled rows, rich in hits. Any-hit rate of the full collection: about 1.3%. Cut-off read from the data, not from the text of the source, unless noted: active = inhibition above about 43%; inactive = the rest.
SMILES,PREPL inh,PME-1 inh,LYPLA1 inh,LYPLA2 counter,Fam108B counter,PREPL confirm
Cc1c(NCc2cc(Cl)cc(Cl)c2O)c(=O)n(-c2ccccc2)n1C,49.9,–,–,–,–,58.1
C#CCOCCOCCOCCNc1nc(N2CCN(C(=O)[C@H](Cc3cc4ccccc4[nH]3)n3cc([C@@H](N)CC(C)C)nn3)CC2)nc(N2CCN(C(=O)[C@H](Cc3cc4ccccc4[nH]3)n3cc([C@@H](N)CC(C)C)nn3)CC2)n1,69,–,–,–,–,56
COc1ccc(-c2csc3nc(C)nc(N4CCN(c5ccc(C(C)=O)cc5)CC4)c23)cc1OC,–,–,–,–,–,·
COc1ccc(N=Cc2nc(-c3ccco3)oc2O)cc1,–,–,–,–,–,·
CC(C)N(C(=O)[C@H]1CC(CC(=O)NCc2cccc(C(F)(F)F)c2)C(=O)N2CCc3c([nH]c4ccccc34)[C@]12C)C(C)C (some centres undefined),–,·,·,·,·,·
COc1ccc(C(=O)c2coc3ccc(O)c(CN4CCOCC4)c23)cc1,53,–,–,–,–,57
COCc1nnc(NC(=O)CS(=O)(=O)c2ccc(C)cc2)s1,–,–,–,–,–,·
CCOC(=O)c1c(Nc2ccccc2)sc(/C=C2\C=Nc3ccccc32)c1O,–,–,–,–,–,·
CCCn1cnc2cc(NC(=O)c3cccs3)ccc21,–,–,–,–,–,·
CSCCC(NC(=O)COc1ccccc1)C(=O)N(C)Cc1cccc(F)c1 (centres undefined),–,–,–,–,·,·
O=C(Cn1cnc2ccccc2c1=O)c1ccccc1,–,–,–,–,–,·
CCCCCC#CCN1CCN(C23CC4CC(CC(C4)C2)C3)CC1,–,–,–,–,·,·
COc1cccc(N2CCN(Cc3nc4ccccc4c(=O)[nH]3)CC2)c1,48,–,–,–,–,–
Cc1cccc(N2Cc3ccc(Br)cc3C2)c1,–,–,–,–,–,·
Nc1c(C(=O)NCc2ccc3c(c2)OCO3)c2nc3ccccc3nc2n1CCCN1CCOCC1,52,–,–,–,–,54
CCOc1cc(/C=C2/SC(=S)N(CC(=O)O)C2=O)ccc1OC(=O)c1cccs1,65,–,–,–,–,67
CC(C)OC(=O)c1cc2c(ccn2-c2ccc(F)cc2)n1CC(=O)N1CCN(C(=O)c2ccco2)CC1,47.3,–,–,–,–,48.1
CSc1ccc2c(c1)N(CCC1CCCCN1C)c1ccccc1S2 (centres undefined),48,–,–,–,–,51
Nc1c(C(=O)NCc2ccco2)c2nc3ccccc3nc2n1CCc1ccc(F)cc1,53,–,–,–,–,–
O=C1C(NS(=O)(=O)c2cccs2)=C(N2CCN(c3cccc(Cl)c3)CC2)C(=O)c2ccccc21,58,–,–,–,–,56
Cc1ccc(Nc2nnc(SC/C(O)=C(\C#N)c3nc4ccccc4[nH]3)s2)c(C)c1,49,64,–,–,–,–
CC1=Nc2cccc3cccc(c23)N1,45,–,–,–,–,–
O=C1C(NS(=O)(=O)c2ccccc2)=C(N2CCN(c3ccc(F)cc3)CC2)C(=O)c2ccccc21,59,–,–,–,–,61
CCCc1cc(=O)oc2c(C)c(OCc3nn[nH]n3)ccc12,–,–,–,–,–,·
CCCCN(CC)C(=O)c1oc2ccc(S(=O)(=O)N3CCCC3)cc2c1C,–,–,–,–,–,·
SMILES,PREPL inh,PME-1 inh,LYPLA1 inh,LYPLA2 counter,Fam108B counter,PREPL confirm
CCCC1(CCC)NC(=O)N(CC(=O)Nc2ccc3c(c2)OCCO3)C1=O,–,·,·,·,·,·
O=C1COc2ccc(-c3csc(=Nc4ccc(OC(F)F)cc4)n3CC3CCCO3)cc2N1 (centres undefined),46,–,–,–,–,49
O=C1/C(=N\S(=O)(=O)c2cccs2)C([n+]2ccc(CCCc3ccccc3)cc2)=C([O-])c2ccccc21,69,–,–,–,–,70
Cc1ccc(/C=C/C(=O)Nc2ccc(N(C)C)cc2)o1,48,–,–,–,–,–
Clc1ccc(OCc2nn3c(C4CCCCC4)nnc3s2)cc1,46,–,–,–,–,–
O=C(Cn1cc[n+](CC(=O)c2ccc(Cl)cc2Cl)c1)c1ccc(Cl)cc1Cl,46.2,–,–,–,–,–
COc1cc(C(=O)NCC2CCCO2)ccc1OCc1ccc(Cl)cc1Cl (centres undefined),44,–,–,–,–,–
Cc1ccc(NC(=O)N2CCOCC2)c(C)c1,87,–,–,–,–,–
CC1CCN(C(=O)C2CCN(S(=O)(=O)c3ccc4c(c3)CC(C)N4C(=O)C3CC3)CC2)CC1 (centres undefined),–,–,–,–,–,·
COc1ccc(C(=O)c2coc3ccc(O)c(CN4CCCC4)c23)cc1,55,–,–,–,–,54
Cc1ccc2c(c1)c1c(n2CC(O)CNC2CCCCC2)CCCC1 (centres undefined),50,–,–,–,–,46
O=C(NCCOc1ccccc1)c1ccc2c(c1)S(=O)(=O)c1cc(Cl)ccc1C2=O,43,·,·,·,·,–
NCCCC[C@@H]1NC(=O)c2cc([N+](=O)[O-])cc(I)c2SC[C@@H](C(N)=O)NC(=O)[C@H](Cc2ccc(O)cc2)NC1=O,54,–,–,–,–,49
Cc1ccc(-c2[nH]c3cc(C(=O)NCCCn4ccnc4)ccc3c(=O)c2O)cc1,55,–,–,–,–,–
COc1ccc(N2CCN(c3nc4c(c(=O)n(C)c(=O)n4C)n3Cc3ccccc3)CC2)cc1,50,–,–,–,–,57
Cn1nnnc1SCC(=O)Nc1cc(S(=O)(=O)N2CCCC2)ccc1Cl,–,–,–,–,–,·
CC1=CCC2COC(c3ccc[n+](Cc4ccccc4)c3)C1C2 (centres undefined),49,–,–,–,–,–
Cc1c(Cl)cccc1NC(=O)C1=COCCO1,–,–,–,–,–,·
CSCC[C@H](NC(=O)OC(C)(C)C)C(=O)N1CCC(C(=O)N[C@@H](C)C(=O)NC(C)c2ccccc2)CC1 (some centres undefined),–,–,–,–,–,·
c1ccc(Nc2nc3ccccc3n3nnnc23)cc1,–,–,–,–,–,·
Cc1ccc(C(=O)N2CCN(c3ccc(NC(=O)c4cccs4)cc3)CC2)cc1,–,–,–,–,–,·
Cc1cccc(N2CCN(C(=O)C3CCN(c4ncnc5c4nc4n5CCCCC4)CC3)CC2)c1C,–,–,–,–,–,·
CC(C)(CC(=O)O)CC(=O)N1CCN(c2nc3cc(Cl)ccc3s2)CC1,–,–,–,–,–,·
CC[C@@H]1[C@H]2CCCC(=O)N3CC[C@@H](C[C@@H]1Nc1ccccc1)[C@@H]23,–,–,–,–,–,·
Cc1[nH]n(-c2ccccc2)c(=O)c1N=Nc1ccccc1,–,–,–,–,–,·
CC(C)NC(=O)[C@H]1N2C(=O)c3ccccc3C2SC1(C)C (some centres undefined),–,–,–,–,–,·
Cc1ccc(C)c(NC(=O)COC(=O)c2cccc3c2C(=O)c2ccccc2C3=O)c1,60,89,–,–,–,47
Nc1nn(-c2ccccc2)c(N)c1N=Nc1ccc2c(c1)OCO2,60,–,–,–,–,60
Cc1ccc(NC(=O)CCCN2C(=O)/C(=C/C=C/c3ccccc3)SC2=S)cc1,–,–,–,–,–,·
COc1cc2[nH]c3c(N4CCN(c5ccc(Cl)cc5)CC4)ncnc3c2cc1OC,95,28,–,–,–,75
